Inhibition data for 34 molecules are collected here from ChEMBL document CHEMBL1961873, “Compounds: GSK PKIS; Assays: Nanosyn kinase panel” (2012).

Chain of Angiopoietin-1 receptor (Homo sapiens) (Q02763 whole entry): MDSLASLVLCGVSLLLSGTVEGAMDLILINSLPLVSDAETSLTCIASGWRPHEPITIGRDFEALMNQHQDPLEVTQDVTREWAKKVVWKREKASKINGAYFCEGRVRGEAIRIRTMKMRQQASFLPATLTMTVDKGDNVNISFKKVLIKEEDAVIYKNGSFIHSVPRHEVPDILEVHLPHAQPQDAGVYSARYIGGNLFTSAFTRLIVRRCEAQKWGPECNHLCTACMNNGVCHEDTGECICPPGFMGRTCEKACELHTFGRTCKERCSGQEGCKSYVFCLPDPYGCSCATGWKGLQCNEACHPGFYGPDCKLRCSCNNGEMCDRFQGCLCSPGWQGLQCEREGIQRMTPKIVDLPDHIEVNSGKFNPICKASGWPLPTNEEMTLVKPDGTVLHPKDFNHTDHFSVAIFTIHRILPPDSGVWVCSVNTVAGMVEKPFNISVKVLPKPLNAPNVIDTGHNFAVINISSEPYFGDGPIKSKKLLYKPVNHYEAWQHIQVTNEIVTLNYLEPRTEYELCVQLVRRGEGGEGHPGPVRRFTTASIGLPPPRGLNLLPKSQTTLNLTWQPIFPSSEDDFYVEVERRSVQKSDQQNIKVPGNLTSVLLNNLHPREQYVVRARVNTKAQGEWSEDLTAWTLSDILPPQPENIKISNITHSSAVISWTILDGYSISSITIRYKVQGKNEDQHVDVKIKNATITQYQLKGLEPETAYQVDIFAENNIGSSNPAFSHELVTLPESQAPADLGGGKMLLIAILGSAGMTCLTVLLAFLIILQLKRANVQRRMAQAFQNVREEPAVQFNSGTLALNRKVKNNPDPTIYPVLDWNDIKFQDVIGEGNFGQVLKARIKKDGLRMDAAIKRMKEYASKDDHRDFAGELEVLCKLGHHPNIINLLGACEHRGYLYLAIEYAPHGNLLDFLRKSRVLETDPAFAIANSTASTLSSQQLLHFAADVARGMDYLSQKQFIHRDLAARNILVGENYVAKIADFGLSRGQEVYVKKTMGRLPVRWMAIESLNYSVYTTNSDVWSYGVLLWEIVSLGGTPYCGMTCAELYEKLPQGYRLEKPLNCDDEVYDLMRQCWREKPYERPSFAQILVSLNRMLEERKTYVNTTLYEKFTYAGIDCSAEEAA

The first assay addresses Angiopoietin-1 receptor (Homo sapiens) (UniProt Q02763). To be noted: at 0.1 µM.
Turning to `NC(=O)c1cccc(Nc2nccc(Nc3cccc(F)c3)n2)c1`, the inhibition was found to be 1.74%.
Take `COc1cc2ncn(-c3cc(OCc4ccccc4S(C)(=O)=O)c(C#N)s3)c2cc1OC`: the inhibition is 5.63%.
`COc1cccc(-n2ncc3c(N/N=C/c4ccc(C)cc4)ncnc32)c1`: the inhibition is 4.38%.
Still for that read-out and setting: the result for `CN(C)CCCn1c(-c2nonc2N)nc2cnccc21` reads 0.92%; that for `O=C1Nc2ccc(-c3cccnc3)cc2C1=Cc1cc(Br)c(O)c(Br)c1`, 1.2%.
Take `N#Cc1c(NC(=O)c2ccccc2F)sc2c1CCCC2`: the inhibition is -1.22%.
For the molecule `CCOc1nccc2c1nc(-c1nonc1N)n2CC`, the inhibition was found to be 2.25%.
On the same count and under the same terms, then `COC(=O)c1cncc(/C=C/c2c(C)cc(O)cc2C)c1`, with 1%; and `Cc1cc(O)cc(C)c1/C=C/c1cncc(C(=O)N(C)C)c1`, with 5.65%.
Still for that read-out and setting: the result for `NS(=O)(=O)c1ccc(NC=C2C(=O)Nc3ccc4ncsc4c32)cc1` reads 1.88%; that for `CN(c1ccc(NC(=O)Nc2ccc(OC(F)(F)F)cc2)cc1)c1ccnc(Nc2cccc(S(N)(=O)=O)c2)n1`, 36%.
Consider `Cc1ccc(Nc2ccnc(Nc3cccc(C(N)=O)c3)n2)cc1O`, for which the inhibition worked out at 4.56%.
Same read-out and setting: the result for `CC(C)c1ccc(Nc2nccc(-c3cnn4ncccc34)n2)cc1` reads 2.92%; that for `NS(=O)(=O)c1cccc(Nc2cc(-c3ccc(F)cc3)n[nH]2)c1`, 0.52%; that for `Cc1ccc(NC(=O)CC2CC2)cc1-c1ccc(C(=O)NCC2CC2)cc1`, 2.75%.
`N#Cc1cccc(Nc2nccc(-c3cnn4ncccc34)n2)c1`: the inhibition was 3.66%.
Take `NS(=O)(=O)c1ccc(N/N=C2\C(=O)Nc3ccc(Cl)cc32)cc1`: the inhibition came out at 0.79%.
For `Nc1ccc(C#Cc2cncnc2Nc2ccc(OCc3cccc(F)c3)c(Cl)c2)cc1`, the inhibition amounted to 1.84%.
For `Nc1nccc(-c2c(-c3ccc(F)cc3)nn3cc(C(F)(F)F)ccc23)n1`, the inhibition was determined as 1.2%.

For the next assay the target is unchanged. To be noted: at 1 µM.
Regarding `CCS(=O)(=O)c1ccc(OC)c(Nc2ncc(-c3cccc(OC)c3)o2)c1`, the inhibition worked out at 16.1%.
As to `Cc1ccc2c(-c3ccnc(Nc4cccc(C(F)(F)F)c4)n3)c(-c3ccccc3)nn2n1`, the inhibition was 8.11%.
Turning to `CN(C)C(=O)O[C@H]1CN[C@H](C#Cc2cc3ncnc(Nc4ccc(OCc5cccc(F)c5)c(Cl)c4)c3s2)C1`, the inhibition came to 5.32%.
With `COc1cccc(-n2nc(C)c3c(N/N=C(\C)c4ccncc4)ncnc32)c1`, the inhibition amounted to 2.25%.
Still for that read-out and setting: then `CCn1c(-c2nonc2N)nc2ccc(F)cc21`, with 1.79%; and `Cc1cc(Cl)cc2c1NC(=O)C2=NNc1ccc(S(N)(=O)=O)cc1`, with 2.32%; and `CN1CCN(C(=O)c2ccc(NC(=O)Nc3ccc(N(C)c4ccnc(Nc5ccc(CS(C)(=O)=O)cc5)n4)cc3)cc2)CC1`, with 67.1%.
Take `C[C@@H](Oc1cc(-n2cnc3ccc(OCC4CCN(C)CC4)cc32)sc1C(N)=O)c1ccccc1C(F)(F)F`: the inhibition turned out to be 32.4%.
Take `Cc1nc(-c2ccccc2)n2nc(NCCCN3CCOCC3)ncc12`: the inhibition is 5.74%.
`CN(C)C(=O)O[C@@H]1CN[C@@H](C#Cc2cc3ncnc(Nc4ccc(OCc5cccc(F)c5)c(Cl)c4)c3s2)C1`: the inhibition came out at 4.73%.
The same measure, in the same setting: then `c1ccc(Nc2ncc(-c3ccccc3)o2)cc1`, with 3.99%.
As for `COc1cccc(-n2ncc3c(N/N=C/c4ccc(S(C)(=O)=O)cc4)ncnc32)c1`, the inhibition was found to be 31.4%.
The same measure, in the same setting: then `OCc1ccc(-c2nc(-c3ccccn3)c(-c3ccc4c(c3)OCO4)[nH]2)cc1`, with 6.23%; and `c1ccc(Cc2nc3ccc(Nc4ncnc5ccccc45)cc3[nH]2)cc1`, with 5.58%.
Same read-out and setting: the result for `CC(C)c1ccc2c(c1)NC(=O)/C2=N/Nc1ccc(S(N)(=O)=O)cc1` reads 3.02%; that for `NC(=O)c1cccc(Nc2nccc(Nc3cccc(F)c3)n2)c1`, 10.1%; that for `COc1cc2ncn(-c3cc(OCc4ccccc4S(C)(=O)=O)c(C#N)s3)c2cc1OC`, 14.6%.
For the molecule `COc1cccc(-n2ncc3c(N/N=C/c4ccc(C)cc4)ncnc32)c1`, the inhibition worked out at 5.1%.
With `CN(C)CCCn1c(-c2nonc2N)nc2cnccc21`, the inhibition was 1.59%.
Still for that read-out and setting: then `O=C1Nc2ccc(-c3cccnc3)cc2C1=Cc1cc(Br)c(O)c(Br)c1`, with 2.63%; and `N#Cc1c(NC(=O)c2ccccc2F)sc2c1CCCC2`, with 3.44%; and `CCOc1nccc2c1nc(-c1nonc1N)n2CC`, with 8.59%.
For the molecule `COC(=O)c1cncc(/C=C/c2c(C)cc(O)cc2C)c1`, the inhibition is 1.3%.
Consider `Cc1cc(O)cc(C)c1/C=C/c1cncc(C(=O)N(C)C)c1`, for which the inhibition came to 10.7%.
On the same count and under the same terms, then `NS(=O)(=O)c1ccc(NC=C2C(=O)Nc3ccc4ncsc4c32)cc1`, with 19.6%; and `CN(c1ccc(NC(=O)Nc2ccc(OC(F)(F)F)cc2)cc1)c1ccnc(Nc2cccc(S(N)(=O)=O)c2)n1`, with 79.2%.
With `Cc1ccc(Nc2ccnc(Nc3cccc(C(N)=O)c3)n2)cc1O`, the inhibition amounted to 39.7%.
Turning to `CC(C)c1ccc(Nc2nccc(-c3cnn4ncccc34)n2)cc1`, the inhibition was found to be 4.32%.
For the molecule `NS(=O)(=O)c1cccc(Nc2cc(-c3ccc(F)cc3)n[nH]2)c1`, the inhibition came out at 4.79%.
On the same count and under the same terms, then `Cc1ccc(NC(=O)CC2CC2)cc1-c1ccc(C(=O)NCC2CC2)cc1`, with 6.74%; and `N#Cc1cccc(Nc2nccc(-c3cnn4ncccc34)n2)c1`, with 18.6%; and `NS(=O)(=O)c1ccc(N/N=C2\C(=O)Nc3ccc(Cl)cc32)cc1`, with 3.42%.
`Nc1ccc(C#Cc2cncnc2Nc2ccc(OCc3cccc(F)c3)c(Cl)c2)cc1`: the inhibition was found to be 3.47%.
Still for that read-out and setting: then `Nc1nccc(-c2c(-c3ccc(F)cc3)nn3cc(C(F)(F)F)ccc23)n1`, with 3.87%.

The term inhibition denotes the change of the read-out against control, counted positive when it falls.
